Hits are enriched below; roughly 11% of the tested compounds scored in any of these assays.
HCV inhibitor: HCV inhibition | Huh7.5.1 HCVcc-Cre infection, luciferase reporter, 44 h | Potency, µM (titrated, usually from 41.8 µM), most hits filed as inhibitors | actives 3.4% (n = 340,000) | AID 651820
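Compounds are dispensed onto cells plated 4 h earlier at 1,000 per well, with HCVcc-Cre virus (about 0.5 moi) added next. Following 44 h of culture, luminescent signal is measured for 15 sec after 15 min with substrate at room temperature.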
Pf growth 96h: P. falciparum growth inhibition at 96 hour, primary screen for plastid delayed-death inhibitors; P. falciparum luciferase reporter growth, 96 h; actives 6.9% (n = 320,000); Potency, µM (doses to about 28.7 µM), hits mostly inhibitors; AID 504834
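Parasite growth measured via integrated firefly luciferase reporter in P. falciparum. Infected erythrocytes at 2% hematocrit, 0.05% parasitemia final were treated 96 hours at 37 C under 5% CO2, and luminescence was read.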
Vaccinia mCherry: vaccinia inhibition (mCherry reporter); Vaccinia virus mCherry reporter infection, fluorescence; Potency, µM (titrated, usually from 36.5 µM), hits mostly inhibitors; AID 720579; actives 0.63% (n = 310,000); calls by dose curve; tested in A549 cells; also: nearly all actives have a fitted effect of over 35% in size
NS1 function inh: inhibitors of influenza NS1 protein function; Potency, µM (titrated, usually from 46.1 µM); actives 0.4% (n = 270,000); AID 2326; calls by dose curve; also: actives are rising curves; nearly all actives have a fitted effect of over 50% in size
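OD600 was taken as the measure of yeast growth restored by compound in an NS1-expressing S. cerevisiae strain. Cells had been washed out of glucose medium and diluted 1:100 into galactose -URA medium, pH 6.0.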
Vaccinia Venus: vaccinia inhibition (Venus reporter); Vaccinia virus Venus reporter expression, fluorescence; Potency, µM (doses to about 36.5 µM), actives largely listed as inhibitors; actives 0.46% (n = 330,000); calls by dose curve; tested in A549 cells; also: nearly all actives have a fitted effect of over 30% in size
Pf growth 48h: inhibits P. falciparum growth in the first generation, 48 h; Potency, µM (series often up to 28.7 µM), hits mostly inhibitors; actives 5.9% (n = 310,000); P. falciparum luciferase growth in erythrocytes, 48 h
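Firefly luciferase activity from engineered P. falciparum reports growth; inhibitors lower the luminescent signal. Cultures contained 2% hematocrit erythrocytes at 0.1% final parasitemia.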
Each line names hits and unclear results; the compound was inactive in the other large screens. Unless noted, calls follow the shape of the dose curve; as a rule, active = well fitted inhibition curve with a large enough effect; inconclusive = small, poorly fitted or top-dose-only effect, or another doubt; inactive = no such curve, though single readings can be large or run the other way.

Cc1ccc(NC(=O)CCc2c(C)nn(-c3ccc(N4CCOCC4)nn3)c2C)cc1	Pf growth 96h inconclusive (no result: Vaccinia mCherry, Vaccinia Venus)
CCC(CO)Oc1cc(NCc2ccccc2C(F)(F)F)c2ncn(C(C)C)c2c1 (configuration not stated)	HCV inhibitor 1.3µM (no result: Pf growth 96h, NS1 function inh, Pf growth 48h)
Cc1ccc(C(=O)NCC(c2ccco2)N2CCc3ccccc32)cc1C (configuration not stated)	HCV inhibitor inconclusive, Pf growth 96h inconclusive, Vaccinia Venus inconclusive, Pf growth 48h 9.3µM (no result: NS1 function inh)
CCOc1ccc(CNCCNC(=O)c2nonc2N)cc1	none (no result: NS1 function inh)
CCOC(=O)c1nc2nc(-c3cccs3)cc(C(F)(F)F)n2n1	HCV inhibitor inconclusive, Pf growth 96h 8.3µM
CCCCc1ccc(/C=C(\C#N)C(N)=S)s1	none
COc1ccc2nc(NC(=O)c3cccc(S(=O)(=O)N4CCOCC4)c3)sc2c1	Pf growth 96h inconclusive
CC12CCC(=O)C=C1CCC1C2C(O)CC2(C)C(O)CCC12 (configuration not stated)	none (no result: Pf growth 96h, NS1 function inh, Pf growth 48h)
CC(C)N(C(=O)[C@H]1C[C@H](CC(=O)NCCCN(C)C)C(=O)N2CCc3c([nH]c4ccc(Cl)cc34)[C@]12C)C(C)C	HCV inhibitor 10µM (no result: Pf growth 96h, NS1 function inh, Pf growth 48h)
CCN(CC)CCn1c(=N)n(CC(=O)c2ccc(Br)s2)c2ccccc21	Pf growth 96h 1.9µM, Vaccinia mCherry inconclusive, Pf growth 48h 1.9µM
CCOC(=O)c1c(C)[nH]c2cc(Br)c(OC)cc12	HCV inhibitor 5.6µM, Pf growth 48h inconclusive (no result: Vaccinia mCherry)
CCN(CC)C(=O)c1ccc(-c2nnc(Nc3ccc(C(=O)N(C)C)cc3)c3ccccc23)cc1	Pf growth 48h 5.9µM (no result: Vaccinia mCherry, Vaccinia Venus)
COCCCNC(=O)/C(C#N)=C/c1c(N2CCN(c3ccccc3)CC2)nc2c(C)cccn2c1=O	Pf growth 96h 10.4µM, Pf growth 48h 13.1µM (no result: Vaccinia mCherry, Vaccinia Venus)
Cc1nc(SCC(=O)N2CC(C)OC(C)C2)nc(C)c1C (configuration not stated)	none
N#CC1=C(N)Oc2cc(N)ccc2C1c1ccsc1 (configuration not stated)	Pf growth 96h 10.4µM
Cc1ccc(-c2nn(C)c(=O)c3ccccc23)cc1S(=O)(=O)NCCN1CCOCC1	none (no result: Vaccinia mCherry)
COc1ccc(C2C(C(=O)Nc3ccc4c(c3)OCCO4)c3ccccc3C(=O)N2C)cc1 (configuration not stated)	Pf growth 96h inconclusive, Pf growth 48h 5.22µM (no result: Vaccinia mCherry, Vaccinia Venus)
COc1ccc(OC)c(-n2nnnc2SCC(=O)N2CCN(C(=O)c3ccco3)CC2)c1	HCV inhibitor inconclusive, Pf growth 96h inconclusive
Clc1ccc(CN2CCC(c3ccccc3)CC2)cc1	none
CCOc1ccc(C2c3c(-c4ccccc4O)n[nH]c3C(=O)N2Cc2cccnc2)cc1OC (configuration not stated)	none (no result: HCV inhibitor, Pf growth 96h, NS1 function inh, Pf growth 48h)
CC(=O)Oc1c(C)cc(O)c2ccccc12	HCV inhibitor 10µM, Pf growth 96h inconclusive, Pf growth 48h inconclusive (no result: Vaccinia mCherry, Vaccinia Venus)
Cc1n[nH]c(=O)nc1N/N=C/c1ccco1	Vaccinia mCherry inconclusive, Pf growth 48h inconclusive (no result: NS1 function inh)
COC(=S)Nc1cccc(C(F)(F)F)c1	none
CCCC(=O)Nc1ccc(-c2csc(N/N=C\c3ccncc3)n2)cc1	HCV inhibitor inconclusive, Pf growth 96h inconclusive, Pf growth 48h 8.3µM
CCCN(CCC)CC(O)COc1ccc([N+](=O)[O-])cc1 (configuration not stated)	Pf growth 96h 14.7µM, Pf growth 48h inconclusive
Cc1cc(NC(=O)CSc2ccc(F)cc2)no1	none (no result: Vaccinia mCherry, NS1 function inh, Vaccinia Venus)
COc1cccc(-c2cc3nc(-c4ccccc4)cc(N4CCC5(CC4)OCCO5)n3n2)c1	HCV inhibitor inconclusive, Vaccinia mCherry inconclusive, Pf growth 48h 13µM
N=c1c(C(=O)NCc2ccc(F)cc2)cc2c(=O)n3ccccc3nc2n1CCCN1CCOCC1	Pf growth 96h 2.6µM, Pf growth 48h 1.7µM
COc1ccc(-n2c(CCc3ccccc3)nnc2SCC(=O)c2ccc(Cl)cc2)cc1	HCV inhibitor inconclusive, Pf growth 96h inconclusive, NS1 function inh inconclusive, Vaccinia Venus inconclusive, Pf growth 48h 13µM
Cc1sc2nc(C3CC3)nc(SCC(=O)N3CCc4ccccc4C3)c2c1C	HCV inhibitor inconclusive, Pf growth 96h inconclusive, Pf growth 48h inconclusive
COc1ccc(S(=O)(=O)NCC(c2ccco2)N2CCN(c3ccccc3F)CC2)cc1OC (configuration not stated)	none (no result: HCV inhibitor, Pf growth 96h, NS1 function inh, Pf growth 48h)
CCN(CC)C(=O)[C@H]1C[C@H](CC(=O)NCC23CC4CC(CC(C4)C2)C3)C(=O)N2CCc3c([nH]c4ccc(Cl)cc34)[C@]12C	HCV inhibitor inconclusive, Vaccinia mCherry inconclusive, Vaccinia Venus 10µM (no result: Pf growth 96h, NS1 function inh, Pf growth 48h)
CC(C)n1c(SCC(=O)N2CCN(C)CC2)nc2c1c(=O)n(C)c(=O)n2C	none
O=c1cnn(Cc2c(Cl)cccc2Cl)c2ccccc12	Pf growth 96h 9.3µM, Pf growth 48h 13µM
COc1cccc(-c2cc(C(F)(F)F)n3nc(C(=O)N4CCC5(CC4)OCCO5)cc3n2)c1	Pf growth 48h inconclusive
CSc1ncccc1C(=O)Nc1cc(C)ccn1	none (no result: Vaccinia mCherry, Vaccinia Venus)

High-throughput results (PubChem BioAssay)
